IDE exosite FP: displaces the probe from the exo-site of human IDE. AID 1259349. P14735. 6.3% of 17,000 active. z-score at 20 µM. purified IDE, FL-6b probe fluorescence polarization; active compounds read low;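 active = z-score of -3 or lower, meaning strong loss of probe binding signal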;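 also: His-tagged human IDE residues 42-1019 made in E. coli with 30 nM FL-6b probe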
* hit, by the source's call. This is one part of a sample in which hits are shown more often than they occur.

Screening O=C(NC[C@H]1N[C@H](CO)[C@@H]1c1ccccc1)c1ccccc1F returned IDE exosite FP 0.716.
For C/C=C/c1ccc([C@H]2[C@H](CO)N3C(=O)CN(C(=O)c4cnccn4)C[C@@H]23)cc1 the results were IDE exosite FP 3.67.
For CC=Cc1ccc2n(c1=O)C[C@H]1[C@H](CO)[C@@H](C(=O)Nc3nccs3)N(Cc3cc(F)ccc3F)[C@@H]21 (mixture of isomers) the results were IDE exosite FP -0.361.
COc1ccccc1S(=O)(=O)N1C[C@@H]2N[C@H](C1)C2c1ccc(-c2ccncc2)cc1 (stereo partly drawn) was read as IDE exosite FP 4.07.
`O=C(C1CC1)N1CC(=O)N2[C@@H](CO)[C@H](c3ccc(-c4cccnc4)cc3)[C@@H]2C1` gave IDE exosite FP 0.848.
Screening N#Cc1ccc(-c2ccc([C@@H]3[C@@H](CO)N4C(=O)CN(C(=O)C5CC5)C[C@H]34)cc2)cc1 returned IDE exosite FP 1.54.
Screening COc1ccc2c3c([nH]c2c1)[C@H](CO)N(CC1CC1)CC31CN(C(=O)NC2CCCC2)C1 returned IDE exosite FP -2.47.
`COc1ccccc1-c1ccc([C@@H]2[C@H](C#N)N(C(=O)C3CCC3)[C@H]2CO)cc1` gave IDE exosite FP -1.46.
For O=C(CC1CC1)N1CC(=O)N2[C@H](CO)[C@H](c3ccc(-c4cccnc4)cc3)[C@@H]2C1 the results were IDE exosite FP 0.238.
`CCC(=O)N1CC(=O)N2[C@H](CO)[C@@H](c3ccc(-c4ccccc4C)cc3)[C@H]2C1` gave IDE exosite FP -3.98*.
`OC[C@@H]1[C@H](c2ccc(/C=C/c3ccccc3)cc2)[C@H]2CN(Cc3cncnc3)CCCCN12` gave IDE exosite FP -4.4*.
For COc1ccccc1-c1ccc2c(c1)O[C@H](CN(C)CC1CCOCC1)[C@H](C)CN([C@H](C)CO)S2(=O)=O the results were IDE exosite FP -1.27.
For C[C@@H]1CN([C@H](C)CO)C(=O)CCCn2cc(nn2)CO[C@H]1CN(C)S(=O)(=O)c1ccc(-n2cccn2)cc1 the results were IDE exosite FP -0.48.
For OC[C@@H]1[C@@H](c2ccc(-c3ccccc3F)cc2)[C@H]2CN(Cc3cncnc3)CCCCN12 the results were IDE exosite FP 0.86.
Screening CCCNC(=O)N1CC(=O)N2[C@@H](CO)[C@@H](c3ccc(C#Cc4ccccc4)cc3)[C@@H]2C1 returned IDE exosite FP -1.14.
Screening O=C(C[C@H]1CC[C@H]2NC[C@H](O)COC[C@@H]2O1)N1CCc2ccccc2C1 returned IDE exosite FP 1.02.
`CN(C)CC(=O)N1CCCCN2[C@H](CO)[C@H](c3ccc(-c4ccccc4)cc3)[C@@H]2C1` gave IDE exosite FP 2.34.
`CC(=O)NC[C@H]1[C@@H](c2ccc(C#C[C@H](C)O)cc2)[C@@H](CO)N1Cc1ccccn1` gave IDE exosite FP 1.32.
Screening OC[C@H]1[C@H](c2ccc(C#Cc3ccccc3F)cc2)[C@@H]2CN(CC3CCOCC3)CCCCN12 returned IDE exosite FP 0.242.
Screening C[C@@H]1CN([C@@H](C)CO)C(=O)CCCn2nncc2CO[C@@H]1CN(C)C(=O)NC1CCCC1 returned IDE exosite FP 0.0466.
For COc1cccc(-c2ccc([C@H]3[C@@H](CO)N4CCCCN(C(=O)NC(C)C)C[C@@H]34)cc2)c1 the results were IDE exosite FP -5.79*.
For COc1ccc(-c2ccc([C@@H]3[C@H]4CN(C(=O)C5CCC5)CC(=O)N4[C@H]3CO)cc2)cc1 the results were IDE exosite FP 3.08.
For COc1ccccc1-c1ccc(C2[C@@H]3CN(S(=O)(=O)c4ccc(C)cc4)C[C@H]2N3)cc1 (stereo partly drawn) the results were IDE exosite FP -1.17.
COCC(=O)N1CCCCN2[C@H](C1)[C@H](c1ccc(-c3ccccc3)cc1)[C@@H]2CO was read as IDE exosite FP -0.423.
For CN(C)C(=O)c1cccc(-c2ccc([C@@H]3[C@@H](CO)N4CCCCN(C(=O)C5CCC5)C[C@H]34)cc2)c1 the results were IDE exosite FP 2.67.
For COc1cccc(C#Cc2ccc([C@H]3[C@H]4CN(C(=O)c5ccncc5)CC(=O)N4[C@H]3CO)cc2)c1 the results were IDE exosite FP -1.59.
`C[C@@H]1CN([C@H](C)CO)C(=O)c2cc(/C=C/c3ccccc3)cnc2O[C@@H]1CN(C)S(=O)(=O)c1ccccc1F` gave IDE exosite FP -2.05.
COc1ccc2c3c(n(C)c2c1)[C@@H](CO)N(CC1CCCC1)CC31CN(C(=O)Nc2ccccc2)C1 was read as IDE exosite FP -0.117.
`O=C(c1cccc(F)c1)N1CCCCN2[C@H](CO)[C@H](c3ccc(-c4ccccc4)cc3)[C@@H]2C1` gave IDE exosite FP 2.7.
C[C@@H]1CCCCO[C@@H](CN(C)S(=O)(=O)c2ccc(F)cc2)[C@H](C)CN([C@@H](C)CO)C(=O)c2cc(N(C)C)ccc2O1 was read as IDE exosite FP 0.25.
CC(C)(O)C#Cc1ccc([C@H]2[C@H]3CN(Cc4ccccc4F)CCCCN3[C@H]2CO)cc1 was read as IDE exosite FP 1.58.
CCCN1[C@@H]2c3ccc(-c4cccc(OC)c4)c(=O)n3C[C@@H]2[C@@H](CO)[C@@H]1C(=O)OC was read as IDE exosite FP 2.18.
Screening COc1cccc(-c2ccc([C@H]3[C@@H](CO)N4CCCCN(C(=O)c5ccc(F)cc5)C[C@H]34)cc2)c1 returned IDE exosite FP -3.25*.
COc1ccc2c3c([nH]c2c1)[C@H](CO)N(C)CC31CCN(C(=O)CN(C)C)CC1 was read as IDE exosite FP -1.02.
For OC[C@@H]1[C@@H](c2ccc(/C=C/c3ccccc3)cc2)[C@@H]2CN(Cc3cncnc3)CCCCN12 the results were IDE exosite FP -7.89*.
For COc1cccc(-c2ccc([C@H]3[C@@H](C#N)N(C(=O)Cc4ccncc4)[C@@H]3CO)cc2)c1 the results were IDE exosite FP -3.76*.
Screening CN1C(=O)c2cc(NC(=O)Nc3ccccc3Cl)ccc2OC[C@@H]2O[C@@H](CC(=O)NCCCN3CCOCC3)CC[C@@H]21 returned IDE exosite FP -5.06*.
Screening O=C(Nc1cccc(F)c1)N1CC(=O)N2[C@H](CO)[C@@H](c3ccc(-c4ccccc4F)cc3)[C@@H]2C1 returned IDE exosite FP 1.38.
`O=C(Nc1ccccc1Cl)N1[C@@H]2CNC[C@H]1C2c1ccc(-c2ccccc2)cc1` (stereo partly drawn) gave IDE exosite FP 1.19.
Screening CC(C)C#Cc1ccc([C@H]2[C@@H](CO)N3CCCCN(S(=O)(=O)Cc4ccccc4)C[C@H]23)cc1 returned IDE exosite FP 3.97.
O=C1CN(S(=O)(=O)c2ccccc2)C[C@H]2[C@H](c3ccc(C#Cc4ccccc4)cc3)[C@@H](CO)N12 was read as IDE exosite FP 1.32.
C[C@@H]1CCCCO[C@@H](CN(C)Cc2ccc(C(=O)O)cc2)[C@@H](C)CN([C@H](C)CO)C(=O)c2cc(N(C)C)ccc2O1 was read as IDE exosite FP 0.196.
Screening Cc1ccccc1-c1ccc([C@H]2[C@@H](CO)N3CCCCN(CC4CC4)C[C@H]23)cc1 returned IDE exosite FP -11.1*.
Screening Cc1ccc(-c2ccc([C@@H]3[C@@H](CO)N4C(=O)CN(C(=O)Cc5ccccn5)C[C@@H]34)cc2)cc1 returned IDE exosite FP -2.59.

Screens as filed in PubChem.
